PubChem BioAssay (NCI)
This is part of a sample that, as a whole, favours compounds with a hit. Of some 79,000 tested, about 15% had one in any assay. The source made the active and inactive calls. Cut-off read from the data, not from the text of the source: active = growth inhibition above about 70%; inactive = the rest.

Experiments:
[1] = NCI Yeast Anticancer Drug Screen. Data for the rad14 strain (AID 159);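 note: 0% = growth of vehicle-treated control cultures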; conditions: S. cerevisiae rad14 strain growth inhibition, active compounds read high
Summary of the method: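 Test compounds were applied to a repair-deficient yeast strain. Its growth was then compared with that of cultures given vehicle alone, and inhibition was expressed relative to those controls.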

[2] = NCI Yeast Anticancer Drug Screen. Data for the sgs1 mgt1 strain (AID 161);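 note: 0% = growth of cultures given vehicle only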; conditions: S. cerevisiae sgs1 mgt1 strain, active compounds read high
Summary of the method: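 Mutant yeast exposed to compound; growth scored against vehicle-only wells.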

[3] = NCI Yeast Anticancer Drug Screen. Data for the CLN2oe strain (AID 163);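 note: 0% = growth of vehicle-only control cultures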; conditions: S. cerevisiae CLN2oe strain, active compounds read high
Summary of the method: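 Inhibition relative to vehicle-treated yeast is reported. Cells: strain with genetic alteration in cell-cycle control, grown with compound.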

[4] = NCI Yeast Anticancer Drug Screen. Data for the bub3 strain (AID 167); conditions: S. cerevisiae bub3 mutant strain, active compounds read high
Summary of the method: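 Yeast carrying a defined mutation is treated with each compound, and growth is compared with that of vehicle-exposed cells to give inhibition.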

[5] = NCI Yeast Anticancer Drug Screen. Data for the wt2 strain (AID 169);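 note: 0% = growth of vehicle-treated yeast cultures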; conditions: S. cerevisiae wt2 strain growth inhibition, active compounds read high
Summary of the method: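 Inhibition of yeast growth was determined after compound treatment, normalised to controls receiving only vehicle.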

[6] = NCI Yeast Anticancer Drug Screen. Data for the mlh1 strain (AID 171);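 note: 0% = growth of vehicle-treated control cultures of the same strain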; conditions: S. cerevisiae mlh1 strain growth inhibition, active compounds read high
Summary of the method: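 Vehicle-normalised growth inhibition of a repair- or checkpoint-altered yeast strain following compound treatment.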

[7] = NCI Yeast Anticancer Drug Screen. Data for the mlh1 rad18 strain (AID 175); conditions: S. cerevisiae mlh1 rad18 strain growth inhibition, active compounds read high
Summary of the method: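 Vehicle-treated cultures served as the reference for growth inhibition in a yeast strain carrying DNA damage repair alterations exposed to each compound.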

[8] = NCI Yeast Anticancer Drug Screen. Data for the rad18 strain (AID 177); conditions: S. cerevisiae rad18 mutant growth inhibition, active compounds read high
Summary of the method: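 Test articles were incubated with altered yeast defective in DNA damage repair. Results are given as inhibition of growth versus vehicle.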

[9] = NCI Yeast Anticancer Drug Screen. Data for the rad52 strain (AID 147);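 note: 0% = growth of vehicle-treated control cultures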; conditions: S. cerevisiae rad52 mutant growth inhibition, active compounds read high
Summary of the method: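 Vehicle-treated cultures served as the reference for growth inhibition of compound-exposed yeast bearing a DNA repair mutation.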

[10] = NCI Yeast Anticancer Drug Screen. Data for the wt1 strain (AID 149);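 note: 0% = growth of vehicle-treated wt1 cultures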; conditions: S. cerevisiae wt1 strain (SPY 50644) growth inhibition, active compounds read high
Summary of the method: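 wt1 yeast, compound-treated; % growth inhibition vs vehicle control.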

[11] = NCI Yeast Anticancer Drug Screen. Data for the rad50EPP+ strain (AID 151);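 note: 0% = growth of vehicle-treated control cultures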; conditions: S. cerevisiae rad50 mutant strain, active compounds read high
Summary of the method: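 In this screen, rad50EPP+ yeast were exposed to compounds. Growth inhibition was scored against vehicle-treated controls.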

[12] = NCI Yeast Anticancer Drug Screen. Data for the mgt1 strain (AID 153); conditions: S. cerevisiae mgt1 mutant growth inhibition, active compounds read high
Summary of the method: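 mgt1 strain exposed; growth vs vehicle control recorded as inhibition.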

[13] = NCI Yeast Anticancer Drug Screen. Data for the rad50 strain (AID 155);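 note: 0% = growth of vehicle-only cultures of the same strain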; conditions: S. cerevisiae rad50 strain growth inhibition, active compounds read high
Summary of the method: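 Genetically altered yeast (DNA repair pathway); compound treatment; growth inhibition vs vehicle ctrl.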

[14] = NCI Yeast Anticancer Drug Screen. Data for the mec2-1 strain (AID 157); conditions: S. cerevisiae mec2-1 strain, active compounds read high
Summary of the method: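 Vehicle-treated cultures served as reference for growth inhibition of compound-exposed mec2-1 yeast.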

[15] = NCI Yeast Anticancer Drug Screen. Data for the cln2 rad14 strain (AID 165);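 note: 0% = growth equal to vehicle treated cultures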; conditions: S. cerevisiae cln2 rad14 strain, active compounds read high
Summary of the method: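 Each compound was tested on cln2 rad14 yeast. Inhibition of growth was calculated against vehicle-exposed controls.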

[16] = NCI Yeast Anticancer Drug Screen. Data for the sgs1 strain (AID 173);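 note: 0% = growth of vehicle-only control cultures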; conditions: S. cerevisiae sgs1 mutant, active compounds read high
Summary of the method: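 Screen format: yeast with repair or checkpoint alterations, compound exposure, growth read relative to vehicle.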

[17] = at 5.0 µM (retest, dose inferred, filed as 0.5)
[18] = at 50.0 µM (retest, dose inferred, filed as 5.0)

Measured: growth inhibition

O=C1NC(c2c(Cl)cccc2Cl)Nc2ccccc21 (stereo not drawn)
active: [1]; at 100.0 µM 89% | [2]; [18] 87% | [3]; at 100.0 µM 93% | [4]; at 33.0 µM 78% | [4]; [18] 87% | [4]; at 100.0 µM 94% | [5]; at 100.0 µM 89% | [6]; at 100.0 µM 87% | [7]; [17] 71% | [7]; [18] 100% | [7]; at 50.0 µM 84.5% | [8]; at 33.0 µM 74% | [8]; at 100.0 µM 93%
inactive: [1]; at 11.0 µM -28% | [1]; at 33.0 µM 58% | [2]; [17] -3% | [3]; at 1.2 µM 14% | [3]; at 3.7 µM 2% | [3]; at 11.0 µM -7% | [3]; at 33.0 µM 54% | [4]; at 1.2 µM 4% | [4]; at 3.7 µM 15% | [4]; [17] -1% | [4]; at 11.0 µM 16% | [5]; at 1.2 µM -28% | [5]; at 3.7 µM -32% | [5]; at 11.0 µM -26% | [5]; at 33.0 µM 39% | [6]; at 1.2 µM -35% | [6]; at 3.7 µM -29% | [6]; at 11.0 µM -40% | [6]; at 33.0 µM 35% | [8]; at 1.2 µM 0% | [8]; at 3.7 µM -2% | [8]; at 11.0 µM 0%

S=P(N1CC1)(N1CC1)N1CC1
inactive: [9]; at 1.2 µM -1% | [9]; at 3.7 µM 2% | [9]; at 11.0 µM 3% | [9]; at 33.0 µM 4% | [9]; at 100.0 µM 16% | [10]; at 1.2 µM -3% | [10]; at 3.7 µM -3% | [10]; at 11.0 µM -2% | [10]; at 33.0 µM -2% | [10]; at 100.0 µM -22% | [11]; at 1.2 µM -4% | [11]; at 3.7 µM -5% | [11]; at 11.0 µM -4% | [11]; at 33.0 µM 7% | [11]; at 100.0 µM 34% | [12]; at 1.2 µM -5% | [12]; at 3.7 µM -2% | [12]; at 11.0 µM -1% | [12]; at 33.0 µM -1% | [12]; at 100.0 µM -1% | [13]; at 1.2 µM -3% | [13]; at 3.7 µM 0% | [13]; at 11.0 µM 4% | [13]; at 33.0 µM 6% | [13]; at 50.0 µM 28.6% | [13]; at 100.0 µM 23% | [14]; at 1.2 µM -5% | [14]; at 3.7 µM -3% | [14]; at 11.0 µM -1% | [14]; at 33.0 µM -2% | [14]; at 50.0 µM -0.7% | [14]; at 100.0 µM 5% | [1]; at 1.2 µM 0% | [1]; at 3.7 µM 3% | [1]; at 11.0 µM 5% | [1]; at 33.0 µM 9% | [1]; at 100.0 µM 20% | [2]; at 50.0 µM 30.1% | [3]; at 1.2 µM -4% | [3]; at 3.7 µM 0% | [3]; at 11.0 µM -6% | [3]; at 33.0 µM -10% | [3]; at 100.0 µM -3% | [15]; at 50.0 µM 6.4% | [4]; at 1.2 µM -3% | [4]; at 3.7 µM -2% | [4]; at 11.0 µM 0% | [4]; at 33.0 µM -6% | [4]; at 50.0 µM 13.8% | [4]; at 100.0 µM -11% | [5]; at 1.2 µM -1% | [5]; at 3.7 µM -2% | [5]; at 11.0 µM -2% | [5]; at 33.0 µM -17% | [5]; at 100.0 µM 2% | [6]; at 1.2 µM 0% | [6]; at 3.7 µM -1% | [6]; at 11.0 µM -2% | [6]; at 33.0 µM 1% | [6]; at 100.0 µM 7% | [16]; at 1.2 µM -2% | [16]; at 3.7 µM -4% | [16]; at 11.0 µM -2% | [16]; at 33.0 µM 3% | [16]; at 100.0 µM 20% | [7]; at 50.0 µM -2.75% | [8]; at 1.2 µM -3% | [8]; at 3.7 µM -1% | [8]; at 11.0 µM 6% | [8]; at 33.0 µM 24%
active: [8]; at 100.0 µM 78%

C(=N/NC1=NCCN1)/c1c2ccccc2c(/C=N\NC2=NCCN2)c2ccccc12
active: [9]; at 1.2 µM 70% | [9]; at 3.7 µM 86% | [9]; at 11.0 µM 94% | [9]; at 33.0 µM 94% | [9]; at 100.0 µM 96% | [10]; at 100.0 µM 86% | [11]; at 11.0 µM 81% | [11]; at 33.0 µM 92% | [11]; at 100.0 µM 94% | [12]; at 100.0 µM 90% | [13]; at 3.7 µM 85% | [13]; [17] 74% | [13]; at 11.0 µM 93% | [13]; at 33.0 µM 94% | [13]; [18] 88% | [13]; at 50.0 µM 82.2% | [13]; at 100.0 µM 94% | [14]; at 33.0 µM 81% | [14]; [18] 80% | [14]; at 50.0 µM 83.6% | [14]; at 100.0 µM 90% | [2]; [18] 90% | [2]; at 50.0 µM 85.2% | [3]; at 100.0 µM 84% | [4]; [18] 83% | [4]; at 50.0 µM 79.7% | [4]; at 100.0 µM 88% | [5]; at 33.0 µM 79% | [5]; at 100.0 µM 86% | [6]; at 33.0 µM 73% | [6]; at 100.0 µM 90% | [16]; at 33.0 µM 81% | [16]; at 100.0 µM 92% | [7]; [18] 83%
inactive: [10]; at 1.2 µM -4% | [10]; at 3.7 µM 9% | [10]; at 11.0 µM 9% | [10]; at 33.0 µM 52% | [11]; at 1.2 µM 6% | [11]; at 3.7 µM 33% | [12]; at 1.2 µM -8% | [12]; at 3.7 µM -6% | [12]; at 11.0 µM 4% | [12]; at 33.0 µM 64% | [13]; at 1.2 µM 63% | [14]; at 1.2 µM 6% | [14]; at 3.7 µM 1% | [14]; [17] -13% | [14]; at 11.0 µM 20% | [2]; [17] -7% | [3]; at 1.2 µM -2% | [3]; at 3.7 µM -12% | [3]; at 11.0 µM 13% | [3]; at 33.0 µM 58% | [15]; [17] 7% | [15]; [18] 56% | [15]; at 50.0 µM 62.5% | [4]; at 1.2 µM -17% | [4]; at 3.7 µM -21% | [4]; [17] -35% | [4]; at 11.0 µM -17% | [4]; at 33.0 µM 58% | [5]; at 1.2 µM -4% | [5]; at 3.7 µM -6% | [5]; at 11.0 µM 11% | [6]; at 1.2 µM 11% | [6]; at 3.7 µM 16% | [6]; at 11.0 µM 21% | [16]; at 1.2 µM 0% | [16]; at 3.7 µM 8% | [16]; at 11.0 µM 22% | [7]; [17] -14%
